# The supplement of paper PMC10981050
# Several values for one entry are separate records, joined by “and”; a condition that tells them apart may be missing. Equal values may be shown once. Where a name gives a salt, the structure may show the parent alone.
# How the values were obtained:
# Assay in all cases: cell viability relative to vehicle control; higher = less cytotoxic
# Conditions in all cases: 10 µM
# [1] = system: K562
# How it was run: (§1)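 Screening covered the Selleck bioactive, kinase and epigenetic probe libraries, less identity-inconsistent compounds, on CRISPR-edited mutant clones and isogenic wild-type clones of four leukaemia lines. Cells, at 2000 per well in 50 µL medium, received a single 10 µM acoustically dispensed dose. After 48 h the supernatant was removed and CellTiter-Glo luminescence was read. Viability was analysed in Genedata Screener as percent of the on-plate vehicle control.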
# [2] = system: MARIMO
# How it was run: as §1
# [3] = system: MOLM14
# How it was run: as §1
# [4] = system: OCI-AML2
# How it was run: as §1
SMILES,cell viability ([1]; SRSF2 genotype: SRSF2 P95H/wt),cell viability ([1]; SRSF2 genotype: SRSF2 wt/wt) [%],cell viability ([2]; SRSF2 genotype: SRSF2 P95H/wt) [%],cell viability ([2]; SRSF2 genotype: SRSF2 wt/wt) [%],cell viability ([3]; SRSF2 genotype: SRSF2 P95H/wt) [%],cell viability ([3]; SRSF2 genotype: SRSF2 wt/wt) [%],cell viability ([4]; SRSF2 genotype: P95H/wt) [%],cell viability ([4]; SRSF2 genotype: wt/wt) [%]
Cc1cc(C)nc(O)n1.O=C(Nc1ccc([N+](=O)[O-])cc1)Nc1ccc([N+](=O)[O-])cc1 [Nicarbazin],100% and 101%,110,97,106,103,101,120,97.1
C=C[C@@H]1C[C@]1(NC(=O)[C@@H]1C[C@@H]2CN1C(=O)[C@H](C(C)(C)C)NC(=O)O[C@@H]1C[C@H]1CCCCCc1nc3ccc(OC)cc3nc1O2)C(=O)NS(=O)(=O)C1CC1 [Grazoprevir],96.2% and 101%,93.4,115,123,111,105,116,115
Cc1oncc1C(=O)Nc1ccc(C(F)(F)F)cc1 [Leflunomide],93.4% and 96.5%,86.8,94.9,90.1,102,98.3,80.3,85.1
O=C(O)c1cccnc1 [Niacin (Nicotinic acid)],108% and 98.1%,109,99.3,111,103,101,74,78.7
Cc1ccccc1C(=O)Nc1ccc(C(=O)N2CCCC(O)c3cc(Cl)ccc32)c(C)c1 (stereo not drawn),89.3% and 84.8%,85.7,80.7,99.9,84.2,91.7,91.6,83
O=C(Nc1cccc(Cl)c1)c1ccccn1,99.3% and 105%,97,98.5,109,112,114,96.2,97
c1ccc2c(CC3=NCCN3)cccc2c1 [Naphazoline hydrochloride (Naphcon)],102% and 99.6%,94.5,106,107,97.1,103,97.8,106
CC(=O)Nc1nc(C)c(-c2ccc(Cl)c(S(=O)(=O)NCCO)c2)s1,74.9% and 77.5%,81.1,38.1,38.7,32.8,37.1,12.2,24.4
Cc1[nH]c2ccccc2c1C1=C(NCCc2ccc(F)cc2)C(=O)N(C)C1=O,97% and 105%,102,94.9,100,99.4,105,100,89.8
CC(C)=CCCC(C)(O)C1CCC2(C)C1C(O)CC1C3(C)CCC(O)C(C)(C)C3CCC12C [(20S)-Protopanaxadiol],98% and 105%,107,96.7,109,102,102,115,93.5
Cc1ccccc1CN1C(=O)C2=C(CCN(Cc3ccccc3)C2)N2CCN=C12,48.2% and 48%,44.5,46.4,43.9,36.8,44.5,29.3,32
COc1ccccc1Oc1c(NS(=O)(=O)c2ccc(C(C)(C)C)cc2)nc(-c2ncccn2)nc1OCCO [Bosentan Hydrate],99.5% and 99.8%,98.6,97.3,104,97.1,105,112,95.2
CN1CCN(Cc2ccc(NC(=O)Nc3ccc(Oc4cc(NC(=O)C5CC5)ncn4)cc3)cc2C(F)(F)F)CC1,21.2% and 19%,20.5,1.8,1.13,0.31,0.31,0.36,1.73
O=c1c(O)c(-c2ccc(O)c(O)c2)oc2cc(O)ccc12 [Fisetin (Fustel)],102% and 108%,105,104,100,86.8,103,102,95.1
NC[C@@](O)(c1ccc(Cl)cc1)c1ccc(-c2cn[nH]c2)cc1,34.7% and 19.4%,13,52.9,56.4,29.3,25.6,13.8,17.4
Cc1c[nH]c2nc(Nc3ccc(N4CCN(C)CC4)c(F)c3)nc(-c3cccc(CC#N)c3)c12,11.7% and 1.85%,4.64,4.43,2.84,0.86,0.46,0.41,4.1
COc1ccc(-c2cc(=O)c3c(O)c(OC)c(O)c(OC)c3o2)cc1 [Lysionotin],104% and 98%,98.9,97.9,114,64,76.8,74.8,83
CC1=CC(=O)CC(C)(C)C1=O [Ketoisophorone],98.4% and 92.1%,100,98.3,110,101,105,96.1,108
C#C[C@]1(O)CC[C@H]2[C@@H]3CCC4=CC(=O)CC[C@@H]4[C@H]3CC[C@@]21CC [Levonorgestrel (Levonelle)],104% and 102%,101,95.7,109,104,103,105,108
CCC(=O)O[C@]1(C(=O)CCl)[C@@H](C)C[C@H]2[C@@H]3C[C@H](F)C4=CC(=O)C=C[C@]4(C)[C@@]3(F)[C@@H](O)C[C@@]21C [Halobetasol Propionate],92.5% and 97.2%,89,101,98.1,76.3,85.8,99.3,105
COc1ccc(-c2ccc3c(N4CCOCC4)nc(N4C[C@@H](C)O[C@@H](C)C4)nc3n2)cc1CO,45.8% and 54.8%,46.6,60.9,50.6,37,29.8,33.4,34.5

SMILES,cell viability ([1]; SRSF2 genotype: SRSF2 P95H/wt),cell viability ([1]; SRSF2 genotype: SRSF2 wt/wt) [%],cell viability ([2]; SRSF2 genotype: SRSF2 P95H/wt) [%],cell viability ([2]; SRSF2 genotype: SRSF2 wt/wt) [%],cell viability ([3]; SRSF2 genotype: SRSF2 P95H/wt) [%],cell viability ([3]; SRSF2 genotype: SRSF2 wt/wt) [%],cell viability ([4]; SRSF2 genotype: P95H/wt) [%],cell viability ([4]; SRSF2 genotype: wt/wt) [%]
C=C1C2CCC(C2)C1(C)CCC=C(C)CO (stereo not drawn) [Santalol],106% and 103%,98.6,105,94.3,106,104,102,101
O=C(O)c1cn(-c2ccc(F)cc2)c2cc(N3CCNCC3)c(F)cc2c1=O [Sarafloxacin HCl],99.7% and 102%,90.9,97.8,102,103,99.5,102,102
O=C(O)c1cc(C(=O)O)c2c(n1)C(=O)C(=O)c1cc(C(=O)O)[nH]c1-2 [Pyrroloquinoline Quinone Disodium Salt],101% and 95.6%,98.9,94.1,106,88.8,107,106,99.4
COc1ccc(NC(=O)c2ccc(C(=N)N(C)C)cc2)c(C(=O)Nc2ccc(Cl)cn2)c1 [Betrixaban maleate],96.1% and 95.9%,89.5,86.5,89.9,99.9,102,81.3,76.5
O=C(Nc1ccccc1Br)N[C@@H]1CCN(c2ccc(C(F)(F)F)cn2)C1,88.5% and 90.8%,91.5,89.3,101,98.5,99.3,78.4,89.7
CC1(C)CC[C@]2(C(=O)O)[C@H](O)C[C@]3(C)C(=CC[C@@H]4[C@@]5(C)CC[C@H](O)[C@@](C)(C=O)[C@@H]5CC[C@]43C)[C@@H]2C1 [Quillaic acid],96.1% and 95.3%,82.9,95,104,84.6,91.7,98.9,96.8
O=c1cc(-c2ccc(O[C@@H]3O[C@H](CO)[C@@H](O)[C@H](O)[C@H]3O)cc2)oc2cc(O)c([C@@H]3O[C@H](CO)[C@@H](O)[C@H](O)[C@H]3O[C@@H]3OC[C@H](O)[C@H](O)[C@H]3O)c(O)c12 [Vaccarin],97.3% and 93.7%,94.2,99.2,96.3,92.3,100,91.1,96
CCCNC(=O)Nc1ccc(Oc2ncnc3cc(OC)c(OC)cc23)cc1Cl,99.4% and 106%,99.8,108,113,92,105,99.5,101
COc1cc(Cc2cnc(N)nc2N)cc(OC)c1OC [Trimethoprim],102% and 101%,94.4,103,104,102,104,101,101
NC12CC3CC(CC(C3)C1)C2 [Amantadine hydrochloride (Symmetrel)],99.7% and 116%,107,107,103,106,112,111,100
Cc1cc(C#N)cc(C)c1Oc1nc(Nc2ccc(C#N)cc2)nc(N)c1Br [Etravirine (TMC125)],101% and 96.6%,94.6,97,108,107,102,99.5,117
COc1cc2ncnc(Nc3ccc(F)c(Cl)c3)c2cc1NC(=O)/C=C/CN1CCCCC1,63.7% and 73.8%,87.8,55.2,58.2,26.9,54.4,20.2,37.2
O=C(O)c1ccc(O)c(O)c1 [Protocatechuic acid],101% and 97.7%,93.3,93.1,96.1,96.8,103,98.4,104
CC(C)=CCC/C(C)=C\CO [Nerol],109% and 104%,104,110,114,106,107,103,109
Cc1cc(N2CCCCC2)nc2ccccc12,97% and 102%,98.3,93.6,106,98.8,109,96.6,103
CC1CCc2c(N3CCC(O)CC3)c(F)cc3c(=O)c(C(=O)O)cn1c23 (stereo not drawn) [Nadifloxacin],94% and 98.4%,92.4,102,105,107,108,114,94
CS(=O)(=O)Nc1ccc([N+](=O)[O-])cc1Oc1ccccc1 [Nimesulide],105% and 109%,99.8,102,108,109,103,101,110
COC(=O)C1=CO[C@@H](O)[C@@H]2C(CO)=CC[C@H]12 [Genipin],94.8% and 97.4%,95.1,71.1,85.7,78,90.4,26.4,41.1
Cc1csc(-c2nnc(Nc3ccc(Oc4ncccc4-c4ccnc(N)n4)cc3)c3ccccc23)c1,67.2% and 86.6%,81.4,91.6,77.7,53.3,30.5,38.5,33.4
NC(N)=Nc1nc(CSCC/C(N)=N/S(N)(=O)=O)cs1 [Famotidine (Pepcid)],105% and 106%,109,111,106,103,107,107,107
